According to PubChem BioAssay AID1159580 (chemical genetic matrix, 2015):
In all, about 5,500 compounds went through this assay and about 2,000 (36%) were called active. Another 18% or so got no clear call; they are omitted. No stated cut-off is given here; in the data, active means normalized growth mostly below about 0.91 (no sharp cut-off); inconclusive means no clear call, values can overlap the other calls; inactive means mostly above about 0.92. This is one part of the list.

Experiment: chemical genetic growth profiling, strain panel (AID 1159580);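 further: tested at 20 µM; growth read once vehicle control cultures reached saturation at 30 °C; 1 = growth at the plate median or of vehicle wells; lower values mean less growth of the strain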
Conditions: S. cerevisiae deletion strains, growth OD
[1] = locus YAL013W, strain DEP1, hits give low values
[2] = locus YBR229C, strain ROT2, hits give low values
[3] = locus YCL061C, strain MRC1, hits give low values
[4] = locus YDL101C, strain DUN1, hits give low values
[5] = locus YDR150W, strain NUM1, hits give low values
[6] = locus YEL061C, strain CIN8, hits give low values
[7] = locus YGR078C, strain PAC10, hits give low values
[8] = locus YHR030C, strain SLT2, hits give low values
[9] = locus YHR087W, strain rtc3, hits give low values
[10] = locus YJR043C, strain POL32, hits give low values
[11] = locus YJR075W, strain HOC1, hits give low values
[12] = locus YKL190W, strain CNB1, hits give low values
[13] = locus YLR039C, strain RIC1, hits give low values
[14] = locus YLR058C, strain SHM2 (second series), hits give low values
[15] = locus YLR085C, strain ARP6, hits give low values
[16] = locus YLR262C, strain YPT6, hits give low values
[17] = locus YML094W, strain GIM5, hits give low values
[18] = locus YMR219W, strain ESC1, hits give low values
[19] = locus YMR263W, strain SAP30, hits give low values
[20] = locus YNL153C, strain GIM3, hits give low values
[21] = locus YNL298W, strain CLA4 (second series), hits give low values
[22] = locus YNL322C, strain KRE1, hits give low values
[23] = locus YNR030W, strain Alg12, hits give low values
[24] = locus YPL055C, strain LGE1, hits give low values
[25] = locus YPL241C, strain CIN2, hits give low values
[26] = locus YPR135W, strain CTF4, hits give low values

Measured: normalized growth

CC(=O)Nc1cc([N+](=O)[O-])ccc1-n1cc(C)c(C(F)(F)F)n1
inactive: [1] 0.966 | [2] 0.985 | [3] 0.978 | [4] 0.986 | [5] 0.947 | [6] 0.998 | [7] 0.996 | [8] 0.871 | [9] 0.982 | [10] 1 | [11] 0.973 | [12] 0.992 | [13] 0.935 | [14] 0.988 | [15] 0.94 | [16] 0.928 | [17] 0.963 | [18] 0.988 | [19] 0.917 | [20] 0.985 | [21] 0.962 | [22] 0.981 | [23] 0.962 | [24] 0.931 | [25] 1.03 | [26] 0.905

COC(=O)c1cc([N+](=O)[O-])ccc1NC(C)=O
inactive: [1] 0.986 | [2] 1 | [3] 0.997 | [4] 1.01 | locus YDL134C, strain PPH21, hits give low values 1.01 | [5] 0.989 | [6] 0.989 | [7] 1 | locus YGR229C, strain SMI1, hits give low values 1 | [8] 0.929 | [9] 1.02 | locus YJL187C, strain SWE1, hits give low values 0.998 | [10] 0.994 | [11] 1.03 | [12] 0.995 | [13] 1.05 | [14] 0.996 | [15] 0.977 | [16] 1.03 | [17] 1.02 | [18] 0.999 | [19] 0.979 | locus YMR307W, strain GAS1, hits give low values 0.998 | locus YNL128W, strain TEP1, hits give low values 1.01 | [20] 0.986 | [21] 0.958 | [22] 1.01 | [23] 1 | [24] 0.983 | [25] 1.03 | [26] 0.992
